According to PubChem BioAssay (Tox21):
Records with an inconclusive call do not appear. Activity calls are given as the source filed them. Unless noted, the call rests on the fitted dose curve; in most records, active means well fitted curve in the direction sought with a large enough effect in the repeat runs; inconclusive means weak or mixed curves; inactive means no such curve, though single readings can be large; an effect the other way counts as inactive or inconclusive.

How the values were obtained:
[1] = qHTS assay to identify small molecule antagonists of the estrogen related receptor (ERR) signaling pathway from Tox21 library - cell viability counter screen (AID 1224834); further: nearly all actives have a fitted effect of over 30% in size; further: potency means the concentration at half of the fitted maximal effect
Summary of the method: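 ERR reporter cells, 2,000 per well, rested 6 h, then exposed to compound in DMSO for 17.5 hours at 37 C. Viability read as fluorescence after 30 min with CellTiter-Fluor.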

[2] = qHTS assay to identify small molecule agonists of the constitutive androstane receptor (CAR) signaling pathway - cell viability counter screen (AID 1224836); further: nearly all actives have a fitted effect of over 45% in size; further: potency means the concentration at half of the fitted maximal effect
Summary of the method: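 Compound titrations (15 concentrations) went onto HepG2-CYP2B6-hCAR cells 4 h after seeding, alongside PK11195 at a final 0.75 uM; a 23 h, 37 C/5% CO2 incubation preceded CellTiter-Fluor viability measurement.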

[3] = qHTS assay to identify small molecule antagonists of the constitutive androstane receptor (CAR) signaling pathway - cell viability counter screen (AID 1224837); further: nearly all actives have a fitted effect of over 45% in size; further: potency means the concentration at half of the fitted maximal effect
Summary of the method: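 HepG2 cells stably carrying hCAR and CYP2B6-2.2kb reporter, stimulated with 50 nM CITCO and compounds at 15 concentrations for 23 h at 37 C. Viability measured by CellTiter-Fluor fluorescence.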

[4] = biological target: Nuclear receptor subfamily 1 group I member 3 (Homo sapiens) (UniProt Q14994); experiment: qHTS assay to identify small molecule agonists of the constitutive androstane receptor (CAR) signaling pathway (AID 1224839); further: nearly all actives have a fitted effect of over 15% in size; further: potency means the concentration at half of the fitted maximal effect
Summary of the method: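 In this screen, CAR-driven CYP2B6 promoter activity is measured by luminescence in HepG2-CYP2B6-hCAR cells after 24 h with test compounds and 0.75 uM PK11195 (final concentration).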

[5] = qHTS assay to identify small molecule antagonists of the estrogen related receptor signaling pathway with the pleiotropic PPARgamma coactivator (PGC) from Tox21 10K library (AID 1224841; call rule not given here; further: actives are mostly falling curves and most rising ones were filed inactive; nearly all actives have a fitted effect of over 50% in size; further: potency means the concentration at half of the fitted maximal effect)
Summary of the method: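 PGC/ERR cell line, 2,000 cells/well, pre-incubated 6 hours at 37 C, then exposed to compounds for 18 hours at 37 C; luciferase read with One-Glo luminescence after 30 min at room temperature.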

[6] = qHTS assay to identify small molecule agonists of the estrogen related receptor signaling pathway with the pleiotropic PPARgamma coactivator (PGC) from Tox21 10K library (AID 1224842); further: nearly all actives have a fitted effect of over 15% in size
Summary of the method: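 PGC/ERR reporter cell line, 2,000 cells per well, incubated 6 h at 37 C before 23 nL compound in DMSO was added. After 18 h at 37 C, One-Glo luminescence read following 30 min at room temperature.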

[7] = biological target: Thyrotropin receptor (Homo sapiens) (UniProt P16473); experiment: qHTS assay to identify small molecule agonists of the thyroid stimulating hormone receptor (TSHR) signaling pathway (AID 1224843; calls by dose curve; further: nearly all actives have a fitted effect of over 45% in size)
Summary of the method: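 Steps: seed 800 TSHR-HEK293 cells per well; add test compound and hold 30 min at ambient temperature; dispense cAMP-d2 then anti-cAMP cryptate; incubate 1 h at ambient; measure fluorescence intensity.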

[8] = qHTS assay to identify small molecule agonists of the hypoxia (HIF-1) signaling pathway - cell viability counter screen (AID 1224844; calls by dose curve; further: nearly all actives have a fitted effect of over 50% in size)
Summary of the method: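 HRE-bla ME-180 cells, 2,000/well in 0.5% dialyzed FBS medium, treated 17 h at 37C with compounds. Viability read in the same wells as the bla reporter, by CellTiter-Glo luminescence after 30 min at room temperature.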

[9] = qHTS assay to identify small molecule agonists of H2AX (AID 1224845; active means well fitted activation curve with a large enough effect in the signal ratio in the repeat runs, not every such curve was filed as active; the % refers to the signal ratio)
Summary of the method: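 Wild-type CHO-K1 cells, plated overnight, exposed 3hr at 37C to 15 concentrations (0.76% DMSO final). Lysed, then HTRF anti-pH2AX (S139) cryptate and anti-H2AX-d2 antibodies, 24 hr room temperature; 665/620 nm emission read.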

[10] = qHTS assay to identify small molecule agonists of the hypoxia (HIF-1) signaling pathway (AID 1224846; active means well fitted activation curve with a large enough effect in the signal ratio in the repeat runs, not every such curve was filed as active; the % refers to the signal ratio)
Summary of the method: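 HRE-bla ME-180 beta-lactamase reporter cells in medium with 0.5% dialyzed FBS, pre-incubated 5 h then exposed to compounds 17 h at 37C, 5% CO2; reporter induction read with CCF4-AM FRET substrate.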

[11] = qHTS assay to identify small molecule antagonists of the estrogen related receptor (ERR) signaling pathway from Tox21 library (AID 1224848); further: nearly all actives have a fitted effect of over 50% in size; further: potency means the concentration at half of the fitted maximal effect
Summary of the method: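 Luminescent reporter read-out (ONE-Glo) from NTP's ERR cell line after 18 h treatment at 37 C with DMSO-dissolved Tox21 compounds; cells pre-plated 6 h beforehand at 2,000 per well.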

[12] = qHTS assay to identify small molecule agonists of the estrogen related receptor (ERR) signaling pathway from Tox21 library (AID 1224849; calls by dose curve; further: nearly all actives have a fitted effect of over 15% in size); conditions: ERR reporter cell line, ONE-Glo luciferase, 18 h; at 92.4 µM (top of the series) unless noted
Summary of the method: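 ERR reporter cells (NTP line) pre-incubated 6 hours at 37 C, then exposed to compounds for 18 hours at 37 C. ONE-Glo luciferase luminescence was read after 30 minutes at room temperature.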

[13] = qHTS RealTime-Glo MT Cell Viability Assay in HepG2 cells - 24 hour (AID 1224867); further: nearly all actives have a fitted effect of over 50% in size
Summary of the method: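 Tox21 10K library screened in qHTS format on HepG2 cells carrying RealTime-Glo reagents. Compounds were added after a 5 h preincubation, and the luminescent signal from continuous culture was measured repeatedly during 40 h treatment.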

[14] = qHTS assay to identify small molecule antagonists of the estrogen related receptor signaling pathway with the pleiotropic PPARgamma coactivator (PGC) from Tox21 10K library - cell viability counter screen (AID 1224840; active means well fitted cell-killing curve with a large enough effect in the repeat runs, not every such curve was filed as active; further: nearly all actives have a fitted effect of over 40% in size; further: potency means the concentration at half of the fitted maximal effect)
Summary of the method: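 PGC/ERR cells (2,000/well) plated 6 h, then compound-treated for 17.5 h at 37 C. Viability measured by CellTiter-Fluor fluorescence after 30 min at 37 C, multiplexed with the pathway assay.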

[15] = qHTS assay to identify small molecule agonists of H2AX - cell viability counter screen (AID 1224847; calls by dose curve; further: nearly all actives have a fitted effect of over 30% in size; further: potency means the concentration at half of the fitted maximal effect)
Summary of the method: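 Read-out: CellTiter-Glo luminescence, 30 min RT. Cells: wild-type CHO-K1, 1000/well, 10% FBS, plated overnight at 37C. Treatment: 15 concentrations, 3 hr, 37C, 0.76% DMSO.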

[16] = qHTS RealTime-Glo MT Cell Viability Assay in HEK293 cells - 32 hour (AID 1224868); further: nearly all actives have a fitted effect of over 50% in size; further: potency means the concentration at half of the fitted maximal effect
Summary of the method: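 Luminescence generated by NanoLuc from substrate produced by living HEK293 cells served as the viability signal. Each value reflects the reading at its stated time point during continuous 40 h compound exposure at 37 C.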

[17] = A CellTox Green Cytotoxicity Assay to monitor cytotoxicity in HEK293 cells - 0 hour (AID 1224869); further: nearly all actives have a fitted effect of over 50% in size
Summary of the method: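 HEK293 cells, 600/well, were preincubated 5 hours and then exposed to compounds at 37 C for up to 40 hours. A cell-impermeant cyanine dye staining dead-cell DNA was read by fluorescence at 0, 8, 16, 24, 32 and 40 h time points.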

[18] = biological target: Nuclear receptor subfamily 1 group I member 3 (Homo sapiens) (UniProt Q14994); experiment: qHTS assay to identify small molecule antagonists of the constitutive androstane receptor (CAR) signaling pathway (AID 1224838); further: nearly all actives have a fitted effect of over 40% in size
Summary of the method: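 HepG2 cells stably carrying hCAR and a CYP2B6-2.2kb luciferase reporter, seeded 4 hrs before compound (15 concentrations). Stimulated with 50 nM CITCO for 24 hr at 37 C. ONE-Glo luminescence read after 30 min at room temperature.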
On the % scale 0 is the no-effect control and ±100 the full control effect.

Chain of Nuclear receptor subfamily 1 group I member 3 (Homo sapiens) (Q14994 whole entry, looked up): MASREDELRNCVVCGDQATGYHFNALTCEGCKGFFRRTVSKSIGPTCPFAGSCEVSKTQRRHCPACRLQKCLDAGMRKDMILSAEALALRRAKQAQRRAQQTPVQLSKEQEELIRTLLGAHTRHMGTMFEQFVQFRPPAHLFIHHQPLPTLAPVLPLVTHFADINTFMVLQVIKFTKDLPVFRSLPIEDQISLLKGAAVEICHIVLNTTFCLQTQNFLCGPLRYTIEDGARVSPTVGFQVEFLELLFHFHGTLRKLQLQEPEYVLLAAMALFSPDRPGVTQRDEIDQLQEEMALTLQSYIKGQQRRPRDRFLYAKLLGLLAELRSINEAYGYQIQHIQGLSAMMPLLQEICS
Chain of Thyrotropin receptor (Homo sapiens) (P16473 whole entry, looked up): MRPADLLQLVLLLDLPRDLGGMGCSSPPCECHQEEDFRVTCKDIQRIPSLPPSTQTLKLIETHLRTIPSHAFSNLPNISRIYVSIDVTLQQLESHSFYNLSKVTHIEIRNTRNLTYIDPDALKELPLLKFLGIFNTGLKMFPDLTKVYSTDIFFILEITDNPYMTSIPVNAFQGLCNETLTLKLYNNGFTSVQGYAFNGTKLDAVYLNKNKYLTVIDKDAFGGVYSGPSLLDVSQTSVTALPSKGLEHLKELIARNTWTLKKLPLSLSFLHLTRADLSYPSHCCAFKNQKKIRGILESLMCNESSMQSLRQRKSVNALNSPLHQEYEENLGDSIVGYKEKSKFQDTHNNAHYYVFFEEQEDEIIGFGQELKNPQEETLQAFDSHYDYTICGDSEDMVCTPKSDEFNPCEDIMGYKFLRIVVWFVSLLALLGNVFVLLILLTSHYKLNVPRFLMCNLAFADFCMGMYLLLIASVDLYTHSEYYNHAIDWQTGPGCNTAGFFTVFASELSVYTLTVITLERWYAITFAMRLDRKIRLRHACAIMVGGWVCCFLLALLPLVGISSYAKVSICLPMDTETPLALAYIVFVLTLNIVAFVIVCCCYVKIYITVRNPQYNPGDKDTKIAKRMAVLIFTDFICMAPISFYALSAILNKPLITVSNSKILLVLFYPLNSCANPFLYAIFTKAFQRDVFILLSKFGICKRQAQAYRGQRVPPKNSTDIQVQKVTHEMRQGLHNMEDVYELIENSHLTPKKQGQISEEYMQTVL

C=COCC(C)C
inactive: Potency [1] | Potency [2] | Potency [3] | Potency [4] | Potency [5] | Potency [6] | Potency [7] | Potency [8] | Potency [9] | outcome [10] | Potency [11] | activity change, positive = activation [12] -0.119% | Potency [13]

O=C1NC(=O)c2cc([N+](=O)[O-])ccc21
inactive: Potency [1] | Potency [2] | Potency [3] | Potency [14] | Potency [7] | Potency [8] | Potency [9] | outcome [10] | Potency [15] | Potency [13] | Potency [16] | Potency [17]

OC(CCN1CCCC1)(c1ccccc1)C1CCCCC1 (stereo not drawn)
inactive: Potency [1] | Potency [2] | Potency [3] | Potency [14] | Potency [8] | Potency [9] | Potency [15] | Potency [13] | Potency [16] | Potency [17]

CCC1(CO)COCOC1
inactive: Potency [1] | Potency [2] | Potency [3] | Potency [14] | Potency [5] | Potency [6] | Potency [8] | Potency [9] | outcome [10] | Potency [15] | Potency [11] | activity change, positive = activation [12] 7.78% | Potency [13] | Potency [16] | Potency [17]

CCCCCCCCC(CCCCCC)C(=O)O (stereo not drawn)
inactive: Potency [1] | Potency [2] | Potency [3] | Potency [4] | Potency [14] | Potency [5] | Potency [6] | Potency [9] | Potency [13] | Potency [16] | Potency [17]

CC(=O)OCCN(CCOC(C)=O)c1ccc(N=Nc2ccc([N+](=O)[O-])cc2C#N)cc1
inactive: Potency [2] | Potency [3] | Potency [18] | Potency [6] | Potency [8] | outcome [10] | Potency [13] | Potency [17]
active: Potency [1] 48.6 µM | Potency [15] 50.5 µM | Potency [11] 61.1 µM

CC1(C)[C@@H](OC(=O)CCC(=O)O)CC[C@]2(C)[C@H]3C(=O)C=C4[C@@H]5C[C@@](C)(C(=O)O)CC[C@]5(C)CC[C@@]4(C)[C@]3(C)CC[C@@H]12
inactive: Potency [1] | Potency [2] | Potency [3] | Potency [18] | Potency [4] | Potency [14] | Potency [5] | Potency [6] | Potency [9] | Potency [11] | activity change, positive = activation [12] 1.84% [at 42.5 µM] | Potency [13] | Potency [16] | Potency [17]

CCCCC(CC)CN (stereo not drawn)
inactive: Potency [1] | Potency [2] | Potency [3] | Potency [18] | Potency [4] | Potency [14] | Potency [5] | Potency [6] | Potency [7] | Potency [8] | Potency [9] | Potency [15] | Potency [11] | activity change, positive = activation [12] 2.45% | Potency [13] | Potency [16]

C[C@H]1C[C@H](O)c2ccsc2S1(=O)=O
inactive: Potency [1] | Potency [2] | Potency [3] | Potency [4] | Potency [14] | Potency [5] | Potency [6] | Potency [7] | Potency [8] | Potency [9] | outcome [10] | Potency [11] | Potency [13] | Potency [16]

O=[N+]([O-])c1cc(C2CCCCC2)c(O)c([N+](=O)[O-])c1
inactive: Potency [4] | Potency [6] | Potency [9] | activity change, positive = activation [12] -69.4% | Potency [17]
active: Potency [1] 12.2 µM | Potency [2] 12.2 µM | Potency [3] 15.3 µM | Potency [14] 12.2 µM | Potency [5] 4.84 µM | Potency [15] 11.3 µM | Potency [16] 12.3 µM

C=CCc1ccccc1OCC(O)CNC(C)C (stereo not drawn)
inactive: Potency [1] | Potency [2] | Potency [3] | Potency [4] | Potency [14] | Potency [7] | Potency [8] | Potency [9] | Potency [15] | Potency [13] | Potency [16] | Potency [17]

O=C(O)c1cccc(-c2noc(-c3ccccc3F)n2)c1
inactive: Potency [1] | Potency [2] | Potency [3] | Potency [18] | Potency [14] | Potency [7] | Potency [8] | Potency [9] | outcome [10] | Potency [13] | Potency [16] | Potency [17]
active: Potency [4] 7.5 nM

CC(C)=CC(=O)C=C(C)C
inactive: Potency [1] | Potency [2] | Potency [3] | Potency [18] | Potency [4] | Potency [14] | Potency [5] | Potency [6] | Potency [8] | Potency [9] | Potency [11] | activity change, positive = activation [12] 0.257% | Potency [13] | Potency [16] | Potency [17]

N#CCc1ccc(Cl)cc1Cl
inactive: Potency [1] | Potency [2] | Potency [3] | Potency [18] | Potency [4] | Potency [14] | Potency [5] | Potency [6] | Potency [7] | Potency [8] | Potency [9] | outcome [10] | Potency [15] | Potency [11] | Potency [13] | Potency [16] | Potency [17]

CC(=O)Nc1cc(S(=O)(=O)O)cc2cc(S(=O)(=O)O)c(N=Nc3ccccc3)c(O)c12
inactive: Potency [18] | Potency [4] | Potency [6] | Potency [8] | outcome [10] | activity change, positive = activation [12] -5.56% | Potency [13] | Potency [16] | Potency [17]
active: Potency [1] 24.3 µM | Potency [2] 30.6 µM | Potency [3] 27.3 µM | Potency [14] 27.3 µM | Potency [15] 50.5 µM

O=C(OCC(O)CO)c1ccccc1Nc1ccnc2cc(Cl)ccc12 (stereo not drawn)
active: Potency [1] 29.8 µM | Potency [11] 26.6 µM | Potency [16] 8.49 µM
inactive: Potency [2] | Potency [3] | Potency [18] | Potency [4] | Potency [14] | Potency [5] | Potency [6] | Potency [8] | activity change, positive = activation [12] -40.1% [at 42.5 µM] | Potency [13] | Potency [17]
